{
  "source": "PubChem BioAssay AID463173",
  "about": "(ICCB-Longwood Screening Facility, Harvard Medical School, 2010)",
  "note": "In all, about 52,000 compounds went through this assay and about 4,300 (8.3%) were called active. The list comes from a sample in which actives are over-represented; it also holds similar structures and randomly drawn compounds. Unmarked numbers belong to inactive results. Cut-off read from the data, not from the text of the source: active = survival mostly below about 52% (no sharp cut-off); inactive = mostly above about 56%.",
  "data": [
    {"system": "DeltatarO mutant", "assay": "growth inhibition of S. aureus wild type versus tarO mutant, primary screen, teichoic acid synthesis inhibitors, RN4220, OD600 (AID 463173)", "settings": "OD600, 18 h, hits give low values, screened at 18.75 µg/mL (by protocol)", "values": [
      {"smiles": "COc1ccc(CNC(=O)c2cc3cc(OC)ccc3oc2=O)cc1", "survival": "51%"},
      {"smiles": "CC(C)(C)C1CCc2c(sc(NC(=O)c3ccco3)c2C(=O)Nc2ccccc2Cl)C1", "note": "(stereo unspecified)", "survival": "135%"},
      {"smiles": "COc1ccc(C(=O)N2CC(C)CC(C)C2)cc1", "note": "(stereo unspecified)", "survival": "98%"},
      {"smiles": "CCOc1ccc(C(=O)NCC(c2cccs2)S(=O)(=O)c2ccccc2)cc1", "note": "(stereo unspecified)", "survival": "97%"},
      {"smiles": "Cc1ccc2nc(/C(C#N)=C/c3ccc(-c4ccc(C(=O)OC(C)C)cc4)o3)[nH]c2c1", "survival": "36% (active)"},
      {"smiles": "COc1ccc(OCC(=O)OCc2cc(=O)n3cc(C)sc3n2)cc1", "survival": "6% (active)"},
      {"smiles": "COc1ccc(CC(=O)Nc2cc(-c3nc4cccnc4s3)ccc2C)cc1", "survival": "41% (active)"},
      {"smiles": "O=C(CSc1ccccc1)N1CCc2c([nH]c3ccccc23)C1c1ccc(F)cc1", "note": "(stereo unspecified)", "survival": "76%"},
      {"smiles": "Cc1ccc(CNC(=O)c2ccccc2NC(=O)c2nsc3ccccc23)cc1", "survival": "60%"},
      {"smiles": "CCN(C(=O)c1cc2c(Cl)nc3ccccc3c2s1)c1cccc(Cl)c1", "survival": "60%"},
      {"smiles": "CNS(=O)(=O)c1cn(CC(=O)N2CCN(c3ccc(OC)cc3)CC2)cc1S(=O)(=O)NC", "survival": "69%"},
      {"smiles": "O=C(NC1CCCC1)C(c1ccccc1)N(CC1CCCO1)C(=O)Cn1nnc2ccccc21", "note": "(stereo unspecified)", "survival": "89%"},
      {"smiles": "COc1ccc(CCN2C(=O)c3[nH]nc(-c4ccccc4O)c3C2c2ccc(O)c(OC)c2)cc1", "note": "(stereo unspecified)", "survival": "30% (active)"},
      {"smiles": "COc1ccc2oc(-c3ccc(C)c(NC(=O)COc4cc(C)cc(C)c4)c3)nc2c1", "survival": "43% (active)"},
      {"smiles": "CCc1nc(Nc2ccc(F)c(Cl)c2)c2c3c(sc2n1)CCCC3", "survival": "-4% (active)"},
      {"smiles": "CCOC(=O)/C(C#N)=C\\C1=C(N2CCCC2)CC(C)(C)OC1", "survival": "91%"},
      {"smiles": "COc1ccccc1NC(=O)Cn1c(=O)n(-c2cccc(Cl)c2)c(=O)c2sc3ccccc3c21", "survival": "103%"},
      {"smiles": "CC(C)(C)NC(=O)C1CCN(c2nc3ccccc3nc2C(F)(F)F)CC1", "survival": "63%"},
      {"smiles": "CCN(CC)S(=O)(=O)c1ccc(NC(=O)CN(c2ccccc2)S(=O)(=O)N(C)C)cc1", "survival": "69%"},
      {"smiles": "Cc1cc(C)c2oc(-c3ccc(NC(=O)COc4ccccc4C)cc3)nc2c1", "survival": "67%"},
      {"smiles": "COC(=O)c1ccccc1NC(=O)c1cn2c3c(ccc(Cl)c3c1=O)OC(C)C2", "note": "(stereo unspecified)", "survival": "84%"},
      {"smiles": "O=C(C1COc2ccccc2O1)N(Cc1cccnc1)c1nc2c(F)cccc2s1", "note": "(stereo unspecified)", "survival": "84%"},
      {"smiles": "CCOC(=O)C(C)NC(=O)c1cc2c(=O)[nH]c3ccc(C)cc3c2s1", "note": "(stereo unspecified)", "survival": "57%"},
      {"smiles": "O=C(O)c1ccc(-c2cccc(Cl)c2)o1", "survival": "67%"},
      {"smiles": "Cc1csc(-c2cc3ccccc3oc2=O)n1", "survival": "85%"},
      {"smiles": "COc1cccc(-c2ccnc3c(-c4ccc(F)cc4)c(C)nn23)c1", "survival": "93%"},
      {"smiles": "CCOC(=O)c1ccc(NC(=O)c2cc3c(n(-c4ccc(C)cc4)c2=O)CC(C)(C)CC3=O)cc1", "survival": "153%"},
      {"smiles": "CCOC(=O)COc1ccc([N+](=O)[O-])cc1-c1ccnc2cc(-c3ccc(C)cc3)nn12", "survival": "76%"},
      {"smiles": "CCOc1ccc(CCNC(=O)c2csc3c2CCCCC3)cc1", "survival": "73%"},
      {"smiles": "COc1cc(NC(=O)N2CCSc3ccccc32)cc(OC)c1OC", "survival": "52% (active)"},
      {"smiles": "COc1ccc(C(=O)Nc2cccc(OCc3cc(=O)n4c5c(sc4n3)CCCC5)c2)cc1", "survival": "55%"},
      {"smiles": "COc1ccc(-c2ccc(NS(=O)(=O)c3ccc(F)c(C(F)(F)F)c3)cc2)nn1", "survival": "117%"},
      {"smiles": "CC(=O)c1cc(-c2ccc(F)cc2)n(CC(=O)NCc2ccc(C)cc2)c1C", "survival": "99%"},
      {"smiles": "Cc1ccc(CCNc2ncnc3onc(-c4ccc(Cl)cc4)c23)cc1", "survival": "46%"},
      {"smiles": "CCc1ccc(CN(Cc2ccco2)c2cnc(S(C)(=O)=O)nc2C(=O)Nc2cccc(C)c2)cc1", "survival": "46%"},
      {"smiles": "COc1ccc(OCCCCn2c(C3CC(=O)N(c4cccc(Cl)c4)C3)nc3ccccc32)cc1", "note": "(stereo unspecified)", "survival": "86%"},
      {"smiles": "COc1cc(Cl)c(C)cc1Nc1nc2ccccc2c2nnc(C)n12", "survival": "124%"},
      {"smiles": "Cc1ccc(-n2c(C)cc(/C=C(\\C#N)C(=O)Nc3ccc(C)c(C)c3)c2C)cc1", "survival": "48%"},
      {"smiles": "O=C(Nc1c(-c2ccc(F)cc2)nc2ccccn12)c1cccc(F)c1", "survival": "146%"},
      {"smiles": "COC(=O)c1cc2sccc2n1Cc1nc(-c2cccc(Br)c2)oc1C", "survival": "70%"},
      {"smiles": "CCN(CC)C(=O)CSc1nnc(Cc2ccccc2)n1CC", "survival": "50%"},
      {"smiles": "Cc1ccc(NC(=O)C2CCCN(c3ncnc4onc(C)c34)C2)c(Cl)c1", "note": "(stereo unspecified)", "survival": "74%"},
      {"smiles": "CCN(c1ccccc1)S(=O)(=O)c1ccc(NC(=O)c2nc(S(C)(=O)=O)ncc2Cl)cc1", "survival": "-1% (active)"},
      {"smiles": "Cc1cccc(CSc2nc(-c3cccs3)ccc2C#N)c1", "survival": "18% (active)"},
      {"smiles": "Cc1ccc(-c2nn(CO)c(=S)o2)cc1", "survival": "48% (active)"},
      {"smiles": "CC1(C)CC2CC(C)(CN2C(=O)c2cc(-c3ccccc3)on2)C1", "note": "(stereo unspecified)", "survival": "99%"},
      {"smiles": "COc1ccc(NC(=O)CN2C(=O)COc3ccc(S(=O)(=O)NC4CCCC4)cc32)cc1OC", "survival": "75%"},
      {"smiles": "COc1ccc(-c2nc(SCC(=O)NC3CCCC3)c(-c3ccccc3)[nH]2)cc1OC", "survival": "65%"},
      {"smiles": "O=C(NC1CCCCC1)c1ccc2c(c1)N(Cc1cccc(F)c1)C(=O)c1ccccc1S2", "survival": "88%"},
      {"smiles": "Cc1cc(O)c(-c2ccnc3cc(-c4ccccc4)nn23)cc1Cl", "survival": "114%"},
      {"smiles": "CC(=O)N1CCc2c(sc3c2c(=O)n(-c2ccc(F)cc2)c(=O)n3Cc2ccc(C#N)cc2)C1", "survival": "107%"},
      {"smiles": "Cc1cccc(NC(=O)C2CCCN(S(=O)(=O)c3ccc4c(c3)CCCC(=O)N4)C2)c1", "note": "(stereo unspecified)", "survival": "95%"},
      {"smiles": "CCOc1cc(CN2CCN(S(=O)(=O)c3ccc(C)cc3)CC2)ccc1OC", "survival": "171%"},
      {"smiles": "Cc1ccc(CN2c3ccccc3-c3nc(SCC(=O)NCCc4ccccc4)ncc3S2(=O)=O)cc1", "survival": "55%"},
      {"smiles": "CCCc1ccc(S(=O)(=O)N2CCC(c3nnc(-c4cccc(C)c4)o3)CC2)cc1", "survival": "75%"},
      {"smiles": "CCCc1ccc(OCC(=O)Nc2sc3c(c2C(=O)OCC)CCC(C(C)(C)C)C3)cc1", "note": "(stereo unspecified)", "survival": "125%"},
      {"smiles": "O=C(c1ccccc1F)N1c2nc(-c3ccco3)nn2C2(CCCCC2)[C@@H]2CCCC[C@@H]21", "survival": "69%"},
      {"smiles": "C=CCn1cc(/C=C(/C#N)C(=O)OCC)c2ccccc21", "survival": "83%"},
      {"smiles": "Cc1cc(C)n(-c2nc3ccccc3nc2Nc2cc(Cl)ccc2C)n1", "survival": "130%"},
      {"smiles": "COc1ccc(CNc2n[nH]c(-c3ccco3)n2)cc1OC", "survival": "62% (active)"},
      {"smiles": "O=S(=O)(c1ccc(OC(F)(F)F)cc1)N1CCC(c2nc3ccccc3s2)CC1", "survival": "65%"},
      {"smiles": "CCOc1ccccc1NC(=O)NCc1noc2ccc(C)cc12", "survival": "35% (active)"},
      {"smiles": "Cc1ccc(OCCSc2nc3ccccc3n2CCC(=O)O)cc1C", "survival": "47% (active)"},
      {"smiles": "Brc1cccc(Nc2nc3nonc3nc2NCc2ccco2)c1", "survival": "6% (active)"},
      {"smiles": "COc1ccc(-c2nnc3n2N(C(C)=O)C(c2ccc(Cl)c(Cl)c2)=C(C(C)=O)S3)cc1", "survival": "20% (active)"},
      {"smiles": "COc1ccc(NC(=O)C2CCC(CNS(=O)(=O)c3ccc(Br)s3)CC2)c(OC)c1", "note": "(stereo unspecified)", "survival": "74%"},
      {"smiles": "O=C(Nc1ccccc1)C1CCN(S(=O)(=O)c2ccc3c(c2)CCCN3C(=O)C2CCC2)CC1", "survival": "95%"},
      {"smiles": "COc1ccc(CCNC(=O)Cn2c(=O)c3cccn3c3ccc(F)cc32)cc1OC", "survival": "72%"},
      {"smiles": "COc1ccc(OC(=O)c2cc(-c3ccc4c(c3)OCCO4)on2)cc1", "survival": "101%"},
      {"smiles": "O=C(NCCn1cc(SCc2cccc(F)c2)c2ccccc21)c1cccc(C(F)(F)F)c1", "survival": "35% (active)"},
      {"smiles": "CC1Cc2ccccc2N1S(=O)(=O)c1nnc(NC(=O)c2ccccc2Br)s1", "note": "(stereo unspecified)", "survival": "23% (active)"},
      {"smiles": "COc1ccc(Cn2ccn(Cc3cccc(OC)c3)c(=O)c2=O)cc1", "survival": "46% (active)"},
      {"smiles": "CCC(Cn1nnc2ccccc2c1=O)NC(=O)Nc1ccc(C)cc1", "note": "(stereo unspecified)", "survival": "55%"},
      {"smiles": "CCc1ccccc1N1CC(c2nc3ccccc3n2CCOc2ccc(Cl)c(C)c2)CC1=O", "note": "(stereo unspecified)", "survival": "3% (active)"},
      {"smiles": "COc1ccccc1N1CCN(C(=O)c2nn(C)c3c2CS(=O)(=O)c2ccccc2-3)CC1", "survival": "61%"},
      {"smiles": "CN=CC1=C(O)C(C(=O)OC)C(C)(C)CC1=O", "note": "(stereo unspecified)", "survival": "74%"},
      {"smiles": "COc1ccc(Cl)cc1NC(=O)c1c(NCc2ccc(C)o2)sc2c1CCCC2", "survival": "74%"},
      {"smiles": "O=S(=O)(NCC(c1ccco1)S(=O)(=O)c1cccs1)c1ccc(Cl)cc1", "note": "(stereo unspecified)", "survival": "92%"},
      {"smiles": "CCOC(=O)c1ccc2oc(=O)n(Cc3ccccc3)c2c1", "survival": "83%"},
      {"smiles": "Cc1cc(N2CCCCC2)nc2ccc(NC(=O)c3ccc(F)cc3)cc12", "survival": "51%"},
      {"smiles": "COc1ccc(-c2nn(-c3ccc(F)cc3F)c3c2cnc2ccc(F)cc23)cc1", "survival": "79%"},
      {"smiles": "CCOc1ccc(NC(=O)C(CC(C)C)N2Cc3ccccc3C2=O)cc1", "note": "(stereo unspecified)", "survival": "130%"},
      {"smiles": "Cc1cccc(Oc2ccc(NC(=O)CCC(=O)OCC(=O)c3ccc(Br)cc3)cc2)c1C", "survival": "68%"},
      {"smiles": "COc1cccc(NC(=O)C2CCCN(S(=O)(=O)c3cccc4nonc34)C2)c1", "note": "(stereo unspecified)", "survival": "90%"},
      {"smiles": "CCOC(=O)c1ccc(NC(=O)c2csc3c2CCCC3)cc1", "survival": "36% (active)"},
      {"smiles": "O=C(NCCc1ccc(F)cc1)C(=O)NCC(c1ccc2c(c1)OCO2)N1CCOCC1", "note": "(stereo unspecified)", "survival": "74%"},
      {"smiles": "CCOC(=O)c1c(C)oc2nc(C)nc(NCC3CCN(Cc4ccccc4C)CC3)c12", "survival": "86%"},
      {"smiles": "N#Cc1ccc2c(c1)nc1c3cccc4cccc(c(=O)n21)c43", "survival": "72%"},
      {"smiles": "CCN(CC)c1ccc(NC(=O)CN2C(=O)c3cccnc3Sc3ccccc32)c(C)c1", "survival": "-2% (active)"},
      {"smiles": "Cc1csc(=Nc2ccccc2)n1-c1ccccc1", "survival": "81%"},
      {"smiles": "CCc1ccc(S(=O)(=O)N2CCN(c3ccc(Cl)c(Cl)c3)CC2)cc1", "survival": "118%"},
      {"smiles": "O=C1CC(c2nc3ccccc3n2CCCOc2ccccc2)CN1c1ccc(F)cc1", "note": "(stereo unspecified)", "survival": "97%"},
      {"smiles": "CN(C)S(=O)(=O)c1ccc2c(c1)N(CC(=O)NCc1ccccc1)C(=O)C1CCCCN21", "note": "(stereo unspecified)", "survival": "67%"},
      {"smiles": "O=C(Nc1cccnc1)c1cc(-c2ccc(Cl)cc2)on1", "survival": "61%"},
      {"smiles": "COC(=O)c1ccccc1NC(=O)CSc1nc2ccsc2c(=O)n1CCC(C)C", "survival": "88%"},
      {"smiles": "COC(=O)c1cc2oc3ccccc3c2n1CC(=O)Nc1ccc(OC)c(OC)c1", "survival": "79%"}
    ]}
  ]
}
